Source: PubChem BioAssay (Tox21)
Results filed as inconclusive are left out. Calls of active or inactive are those of the source. Unless noted, calls follow the shape of the dose curve; as a rule, active = well fitted curve in the direction sought with a large enough effect in the repeat runs; inconclusive = weak or mixed curves; inactive = no such curve, though single readings can be large; an effect the other way counts as inactive or inconclusive.

How the values were obtained:
[1] = biological target: Progesterone receptor (Homo sapiens) (UniProt P06401); assay: qHTS assay to identify small molecule agonists of the progesterone receptor (PR) signaling pathway (AID 1346784; calls by dose curve; also: % is scaled to controls: 0 for no effect and ±100 for the full control effect; nearly all actives have a fitted effect of over 30% in size); details: PR-UAS-bla HEK293T, beta-lactamase FRET ratio, 16 h; series mostly up to 92.4 µM
Sequence of Progesterone receptor (Homo sapiens) (P06401 whole entry, looked up): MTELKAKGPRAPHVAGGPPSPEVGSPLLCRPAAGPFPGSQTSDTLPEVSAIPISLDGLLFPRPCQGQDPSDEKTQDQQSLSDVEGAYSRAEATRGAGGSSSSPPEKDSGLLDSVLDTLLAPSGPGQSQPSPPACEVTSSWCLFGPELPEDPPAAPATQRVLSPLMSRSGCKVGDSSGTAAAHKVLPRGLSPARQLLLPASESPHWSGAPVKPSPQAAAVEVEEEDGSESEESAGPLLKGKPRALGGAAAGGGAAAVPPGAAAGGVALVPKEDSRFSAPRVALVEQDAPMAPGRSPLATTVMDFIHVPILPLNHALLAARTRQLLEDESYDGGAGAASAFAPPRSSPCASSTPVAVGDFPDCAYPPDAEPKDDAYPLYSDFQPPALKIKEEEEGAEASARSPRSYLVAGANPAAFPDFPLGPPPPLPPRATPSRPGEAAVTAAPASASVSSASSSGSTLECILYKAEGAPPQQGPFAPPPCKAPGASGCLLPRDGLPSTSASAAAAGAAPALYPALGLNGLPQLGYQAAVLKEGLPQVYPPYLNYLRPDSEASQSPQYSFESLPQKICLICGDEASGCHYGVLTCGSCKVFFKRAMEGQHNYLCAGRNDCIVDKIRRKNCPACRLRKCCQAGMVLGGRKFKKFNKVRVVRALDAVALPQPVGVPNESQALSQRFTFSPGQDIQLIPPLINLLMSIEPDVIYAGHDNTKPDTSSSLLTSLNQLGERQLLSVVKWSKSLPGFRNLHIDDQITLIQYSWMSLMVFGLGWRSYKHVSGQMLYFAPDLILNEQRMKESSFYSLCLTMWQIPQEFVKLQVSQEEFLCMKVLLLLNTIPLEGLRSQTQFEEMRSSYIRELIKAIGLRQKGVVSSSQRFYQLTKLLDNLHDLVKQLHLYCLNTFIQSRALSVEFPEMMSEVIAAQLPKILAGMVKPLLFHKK
Procedure, shortened: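 Beta-lactamase reporter read-out: after 16 hr compound treatment at 37C and a further 2 hr at room temperature with LiveBLAzer B/G FRET substrate, fluorescence was measured in PR-UAS-bla HEK 293T cells grown in 2% charcoal-stripped serum.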

[2] = biological target: Progesterone receptor (Homo sapiens) (UniProt P06401); assay: qHTS assay to identify small molecule antagonists of the progesterone receptor (PR) signaling pathway (AID 1346795; active = well fitted inhibition curve with a large enough effect in the signal ratio in the repeat runs, not every such curve was filed as active; the % refers to the signal ratio; also: potency is read from the fitted curve at half-maximal effect; as to activity change, negative = inhibition: % is scaled to controls: 0 for no effect and ±100 for the full control effect); details: PR-UAS-bla HEK293T, beta-lactamase FRET ratio, 16 h; series mostly up to 92.4 µM
Procedure, shortened: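 Read-out is fluorescence from the LiveBLAzer B/G FRET substrate, cleaved by a UAS-controlled beta-lactamase in PR-UAS-bla HEK293T cells after 16 hr exposure to compound plus 1 nM promegestone (final), followed by 2 hr at room temperature.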

[3] = qHTS assay to identify small molecule antagonists of the TGF-beta/Smad signaling pathway - cell viability counter screen (AID 1346824); details: SBE-bla HEK293T viability, CellTiter-Glo luminescence; series mostly up to 76.8 µM; also: nearly all actives have a fitted effect of over 50% in size; also: potency is read from the fitted curve at half-maximal effect
Procedure, shortened: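 SBE-bla HEK 293T cells, incubated overnight, then compound plus 0.25 ng/mL TGF-beta1 (stock added) for 5 hr at 37 C. Viability was read in the same wells by CellTiter-Glo luminescence after 30 min at room temperature.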

[4] = qHTS assay to identify small molecule agonists of the TGF-beta/Smad signaling pathway - cell viability counter screen (AID 1346829); details: SBE-bla HEK293T viability, CellTiter-Glo luminescence, 5 h; series mostly up to 76.8 µM; also: nearly all actives have a fitted effect of over 45% in size; also: potency is read from the fitted curve at half-maximal effect
Procedure, shortened: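 Luminescence from CellTiter-Glo, read after a 30 min room-temperature incubation, gives cell viability of SBE-bla HEK 293T cells treated 5 hr with compounds at 37 C.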

[5] = qHTS assay to identify small molecule agonists of the TGF-beta/Smad signaling pathway (AID 1346859; active = well fitted activation curve with a large enough effect in the signal ratio in the repeat runs, not every such curve was filed as active; the % refers to the signal ratio; also: % is scaled to controls: 0 for no effect and ±100 for the full control effect); details: SBE-bla HEK293T, TGF-beta/Smad beta-lactamase reporter, 5 h; series mostly up to 76.8 µM
Procedure, shortened: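 SBE-bla HEK 293T, 4,000 cells/well, plated o/n; cpd in DMSO, 5 hr, 37 C/5% CO2; B/G FRET substrate 2 hr RT; ex 405, em 460/530 nm.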

[6] = biological target: Thyrotropin-releasing hormone receptor (Homo sapiens) (UniProt P34981); assay: qHTS assay to identify small molecule antagonists of the thyrotropin-releasing hormone receptor (TRHR) signaling pathway (AID 1346877; active = well fitted inhibition curve with a large enough effect in the repeat runs, not every such curve was filed as active; also: potency is read from the fitted curve at half-maximal effect; as to activity, negative = inhibition: % is scaled to controls: 0 for no effect and ±100 for the full control effect); details: TRHR-HEK293, TRH-induced calcium fluorescence, antagonist mode; series mostly up to 51.3 µM
Sequence of Thyrotropin-releasing hormone receptor (Homo sapiens) (P34981 whole entry, looked up): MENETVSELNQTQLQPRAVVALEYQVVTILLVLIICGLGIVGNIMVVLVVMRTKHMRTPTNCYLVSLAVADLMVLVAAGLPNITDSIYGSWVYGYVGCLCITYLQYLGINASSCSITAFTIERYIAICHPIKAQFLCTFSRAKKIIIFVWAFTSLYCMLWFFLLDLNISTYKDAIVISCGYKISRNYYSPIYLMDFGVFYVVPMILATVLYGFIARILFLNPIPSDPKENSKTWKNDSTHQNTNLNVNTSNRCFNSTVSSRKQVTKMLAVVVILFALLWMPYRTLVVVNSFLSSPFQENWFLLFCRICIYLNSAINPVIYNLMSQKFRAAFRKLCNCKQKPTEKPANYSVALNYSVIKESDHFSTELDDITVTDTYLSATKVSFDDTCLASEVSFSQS
Procedure, shortened: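 HEK293/TRHR cells, 18 h, 37 °C; Ca2+ dye 2 h; cpd 5 min RT; TRH 1 nM final; fluorescence read 3 min, 1 s intervals; 15 concs, triplicate.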

[7] = biological target: Thyrotropin-releasing hormone receptor (Homo sapiens) (UniProt P34981); assay: qHTS assay to identify small molecule agonists of the thyrotropin-releasing hormone receptor (TRHR) signaling pathway (AID 1346891; calls by dose curve; also: potency is read from the fitted curve at half-maximal effect; as to activation: % is scaled to controls: 0 for no effect and ±100 for the full control effect); details: TRHR-HEK293 calcium fluorescence, agonist mode; series mostly up to 57.6 µM
Procedure, shortened: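 Intracellular calcium rise, read as fluorescence every second for 3 min, served as the agonist signal in dye-loaded HEK293 cells expressing TRHR; each compound ran at 15 concentrations in triplicate.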

[8] = Human pregnane X receptor (PXR) small molecule agonists, qHTS cell viability counter screen (AID 1346977); details: PXR-Luc HepG2 viability, CellTiter-Fluor, 24 h; series mostly up to 92.4 µM; also: nearly all actives have a fitted effect of over 50% in size; also: potency is read from the fitted curve at half-maximal effect
Procedure, shortened: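 PXR-Luc HepG2, 2,000 cells/well, 5% charcoal-stripped FBS; 5hr settle; cpd 24hr, 37C/5% CO2; CellTiter-Fluor at 23hr, read 1hr later (fluorescence).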

[9] = Caspase-3/7 induction in HepG2 cells by small molecules, qHTS assay (AID 1346978); details: HepG2 caspase-3/7 activation, Caspase-Glo luminescence, 17 h; series mostly up to 92.4 µM; also: nearly all actives have a fitted effect of over 15% in size; also: potency is read from the fitted curve at half-maximal effect
Procedure, shortened: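 Wild-type HepG2 cells, 2,000/well, settled 5 hr at 37 C and 5% CO2, then compound-treated for 17 hr; caspase-3/7 activity read by luminescent Caspase-Glo 3/7 after 30 min at room temperature.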

[10] = Caspase-3/7 induction in CHO-K1 cells by small molecules, qHTS cell viability counter screen (AID 1346979); details: CellTiter-Fluor fluorescence, 17 h; series mostly up to 92.4 µM; also: nearly all actives have a fitted effect of over 35% in size; also: potency is read from the fitted curve at half-maximal effect
Procedure, shortened: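 Cells (CHO-K1, wild type) are plated at 1,500 per well and incubated 5hr. Test compounds in DMSO are then pinned in, followed by 16hr at 37C and 5% CO2. Viability is read by CellTiter-Fluor fluorescence after 1hr.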

[11] = Caspase-3/7 induction in CHO-K1 cells by small molecules, qHTS assay (AID 1346980); details: CHO-K1 caspase-3/7 induction, Caspase-Glo luminescence, 17 h; series mostly up to 92.4 µM; also: nearly all actives have a fitted effect of over 15% in size; also: potency is read from the fitted curve at half-maximal effect
Procedure, shortened: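 Wild-type CHO-K1 cells exposed to compounds for 17hr at 37 C, 5% CO2. Caspase-3/7 activity then measured by Caspase-Glo 3/7 luminescence after 30min at room temperature.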

[12] = biological target: Nuclear receptor subfamily 1 group I member 2 (Homo sapiens) (UniProt O75469); assay: Human pregnane X receptor (PXR) small molecule agonists, qHTS assay (AID 1346982); details: PXR-Luc HepG2, CYP3A4 luciferase reporter, 24 h; series mostly up to 92.4 µM; also: nearly all actives have a fitted effect of over 35% in size; also: potency is read from the fitted curve at half-maximal effect
Sequence of Nuclear receptor subfamily 1 group I member 2 (Homo sapiens) (O75469 whole entry, looked up): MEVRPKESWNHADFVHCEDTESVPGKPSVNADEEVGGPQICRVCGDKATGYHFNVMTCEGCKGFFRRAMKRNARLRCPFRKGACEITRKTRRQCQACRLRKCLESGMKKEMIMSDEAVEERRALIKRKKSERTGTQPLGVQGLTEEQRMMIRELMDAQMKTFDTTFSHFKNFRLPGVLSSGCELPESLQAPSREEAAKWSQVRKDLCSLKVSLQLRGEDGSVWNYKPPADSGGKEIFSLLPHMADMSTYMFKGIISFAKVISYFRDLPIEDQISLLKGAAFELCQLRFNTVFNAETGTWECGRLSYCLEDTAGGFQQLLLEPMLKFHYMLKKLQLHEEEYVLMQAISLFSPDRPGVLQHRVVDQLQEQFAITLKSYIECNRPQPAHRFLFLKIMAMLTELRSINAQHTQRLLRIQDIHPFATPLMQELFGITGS
Procedure, shortened: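 HepG2 PXR-Luc reporter line, 5% charcoal-stripped FBS; 5 hr pre-incubation, compound (DMSO) 24 hr at 37 C/5% CO2; ONE-Glo 30 min RT; luminescence read-out.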

[13] = biological target: Nuclear receptor subfamily 1 group I member 2 (Rattus norvegicus) (UniProt Q9R1A7); assay: Rat pregnane X receptor (rPXR) activation by small molecules, qHTS assay (AID 1346983); details: rPXR luciferase reporter cells, One-Glo luminescence, 24 h; max activation: active compounds read high; also: % is scaled to controls: 0 for no effect and ±100 for the full control effect; nearly all actives have a fitted effect of over 20% in size
Sequence of Nuclear receptor subfamily 1 group I member 2 (Rattus norvegicus) (Q9R1A7 whole entry, looked up): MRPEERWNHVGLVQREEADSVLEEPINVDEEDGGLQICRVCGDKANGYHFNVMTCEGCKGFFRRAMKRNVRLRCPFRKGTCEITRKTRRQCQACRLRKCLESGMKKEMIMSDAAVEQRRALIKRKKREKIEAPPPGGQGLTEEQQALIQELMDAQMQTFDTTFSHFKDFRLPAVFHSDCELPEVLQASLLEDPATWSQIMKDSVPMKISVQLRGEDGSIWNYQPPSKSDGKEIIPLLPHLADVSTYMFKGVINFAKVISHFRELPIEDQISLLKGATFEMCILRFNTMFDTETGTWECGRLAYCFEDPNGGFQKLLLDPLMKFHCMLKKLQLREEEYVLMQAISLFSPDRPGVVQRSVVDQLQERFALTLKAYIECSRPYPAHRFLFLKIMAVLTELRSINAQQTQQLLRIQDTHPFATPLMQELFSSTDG
Procedure, shortened: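 Cell-based rPXR activation assay: rPXR cells, 2,000 per well, rested 5hr at 37 C, then exposed to compounds in DMSO for 24 hr at 37 C. Luciferase activity read by One-Glo luminescence after 30 min at room temperature.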

[14] = biological target: Nuclear receptor subfamily 1 group I member 2 (Homo sapiens) (UniProt O75469); assay: CYP3A4 induction through human pregnane X receptor (PXR) by small molecules, qHTS assay (AID 1346984); details: DPX-2 HepG2 PXR, CYP3A4-luciferin luminescence, 24 h; series mostly up to 46.1 µM; also: % is scaled to controls: 0 for no effect and ±100 for the full control effect; nearly all actives have a fitted effect of over 40% in size
Procedure, shortened: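 HepG2-derived DPX-2 line carrying PXR plus a CYP3A4-promoter luciferase reporter; cells plated 5 hr, compound-exposed 24 hr at 37C. CYP3A4 activity probed with 3uM (final) Luciferin-IPA for 3hr, then luciferase read after One-Glo.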

[15] = biological target: Nuclear receptor subfamily 1 group I member 2 (Homo sapiens) (UniProt O75469); assay: Human pregnane X receptor (PXR) activation by small molecules, qHTS assay (AID 1346985); details: DPX-2 HepG2 CYP3A4-luciferase, 24 h; series mostly up to 38.3 µM; also: % is scaled to controls: 0 for no effect and ±100 for the full control effect; nearly all actives have a fitted effect of over 40% in size
Procedure, shortened: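 DPX-2 cells (HepG2 co-transfected with a PXR response element and a CYP3A4-promoter luciferase construct) were seeded at 2,000 per well, rested 5 hr at 37C, then exposed to DMSO-dissolved compounds for 24 hr. Activation was read as luciferase luminescence.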

[16] = qHTS assay to identify small molecule antagonists of the progesterone receptor (PR) signaling pathway - cell viability counter screen (AID 1346798); details: PR-UAS-bla HEK293T viability, CellTiter-Glo luminescence, 16 h; series mostly up to 92.4 µM; also: potency is read from the fitted curve at half-maximal effect; nearly all actives have a fitted effect of over 50% in size
Procedure, shortened: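 HEK293T PR-UAS-bla, 2% charcoal-stripped FBS; 4 hr pre-plate; cpd + R5020, 16 h 37C; LiveBLAzer read first; then CellTiter-Glo 30 min RT, luminescence.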

[17] = qHTS assay to identify small molecule agonists of the progesterone receptor (PR) signaling pathway - cell viability counter screen (AID 1346799; calls by dose curve; also: nearly all actives have a fitted effect of over 45% in size; also: potency is read from the fitted curve at half-maximal effect); details: PR-UAS-bla HEK293T viability, CellTiter-Glo luminescence, 16 h; series mostly up to 92.4 µM
Procedure, shortened: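 Luminescence from CellTiter-Glo, added after the beta-lactamase FRET read in the same wells, gave cytotoxicity in PR-UAS-bla HEK293T cells treated with compounds for 16 hr at 37C.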

[18] = Caspase-3/7 induction in HepG2 cells by small molecules, qHTS cell viability counter screen (AID 1346981); details: CellTiter-Fluor fluorescence, 17 h; series mostly up to 92.4 µM; also: nearly all actives have a fitted effect of over 30% in size; also: potency is read from the fitted curve at half-maximal effect
Procedure, shortened: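 Fluorescence read-out of live-cell protease activity (CellTiter-Fluor) after 1 hr with reagent. This was measured in the same wells as the caspase-3/7 luminescence, on HepG2 cells exposed to DMSO-dissolved compounds for 16 hr at 37 C.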

[19] = biological target: Acetylcholinesterase (Homo sapiens) (UniProt P22303); assay: Acetylcholinesterase (AChE) small molecule antagonists: colormetric cell-based qHTS assay (AID 1347395; calls by dose curve; also: % is scaled to controls: 0 for no effect and ±100 for the full control effect; nearly all actives have a fitted effect of over 30% in size); details: SH-SY5Y cells AChE activity, colorimetric (Ellman); series mostly up to 115 µM
Sequence of Acetylcholinesterase (Homo sapiens) (P22303 whole entry, looked up): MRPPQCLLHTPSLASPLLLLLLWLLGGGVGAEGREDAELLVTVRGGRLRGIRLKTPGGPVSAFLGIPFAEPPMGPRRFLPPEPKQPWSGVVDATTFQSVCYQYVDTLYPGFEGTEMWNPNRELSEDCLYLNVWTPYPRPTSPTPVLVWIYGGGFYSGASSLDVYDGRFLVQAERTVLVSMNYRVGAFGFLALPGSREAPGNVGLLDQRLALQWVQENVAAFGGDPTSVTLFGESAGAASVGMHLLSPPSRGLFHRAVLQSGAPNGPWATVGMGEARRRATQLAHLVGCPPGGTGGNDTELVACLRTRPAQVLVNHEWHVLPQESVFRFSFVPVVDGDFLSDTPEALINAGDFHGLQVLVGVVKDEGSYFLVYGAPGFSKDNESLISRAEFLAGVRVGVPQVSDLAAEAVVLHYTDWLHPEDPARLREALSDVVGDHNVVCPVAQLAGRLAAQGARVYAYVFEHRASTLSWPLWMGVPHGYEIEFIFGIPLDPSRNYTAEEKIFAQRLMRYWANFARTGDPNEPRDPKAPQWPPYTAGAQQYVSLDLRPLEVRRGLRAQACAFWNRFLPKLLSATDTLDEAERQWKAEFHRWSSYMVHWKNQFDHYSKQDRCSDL
Procedure, shortened: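 Colorimetric read-out: DTNB detects thiocholine released when cellular AChE in SH-SY5Y cells hydrolyses acetylthiocholine. Cells attached overnight, received compound for 30 min at 37 C, then substrate mix for 90 min at 37 C.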

[20] = biological target: Acetylcholinesterase (Homo sapiens) (UniProt P22303); assay: Acetylcholinesterase (AChE) small molecule antagonists: enzyme-based qHTS assay (AID 1347397; calls by dose curve; also: % is scaled to controls: 0 for no effect and ±100 for the full control effect; nearly all actives have a fitted effect of over 55% in size); details: Potency: AChE enzyme activity inhibition; series mostly up to 115 µM
Procedure, shortened: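 Colorimetric DTNB read-out of thiocholine released from acetylthiocholine by recombinant human AChE (50 mU/mL as dispensed). Compounds were preincubated 30 min at RT before substrate/DTNB addition, with a 10 min RT reaction.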

COc1ccc(Cc2nccc3cc(OC)c(OC)cc23)cc1OC
inactive: Potency [1] | Potency [2] | Potency [3] | Potency [4] | outcome [5] | Potency [6] | Potency [7] | Potency [9] | Potency [11] | max activation [13] -16.6% | Potency [14] | Potency [15]
active: Potency [8] 9.44 µM | Potency [10] 13.3 µM | Potency [12] 16.8 µM

CCC[CH2][Sn]([CH2]CCC)([CH2]CCC)[O][Sn]([CH2]CCC)([CH2]CCC)[CH2]CCC
inactive: activity, negative = inhibition [19] -0.727% [at 10.5 µM] | activity change, negative = inhibition [20] -1.88% [at 10.5 µM]
active: Potency [2] 0.752 µM | Potency [16] 1.68 µM | Potency [17] 1.89 µM | Potency [4] 1.51 µM | Potency [6] 1.05 µM | Potency [7] 1.35 µM | Potency [8] 0.533 µM | Potency [9] 2.38 µM | Potency [10] 0.336 µM | Potency [11] 0.671 µM | Potency [18] 1.34 µM | Potency [12] 0.238 µM

CCC[CH2][Sn]([CH2]CCC)([CH2]CCC)[CH2]CCC
active: Potency [2] 24.3 µM | Potency [16] 43.3 µM | Potency [3] 38.9 µM | Potency [4] 38.9 µM | Potency [8] 15.4 µM | Potency [9] 68.6 µM | Potency [10] 9.69 µM | Potency [11] 17.2 µM | Potency [18] 61.1 µM | Potency [12] 6.11 µM
inactive: Potency [6] | Potency [7] | Potency [19] | Potency [20]

CCN(CC)Cc1nccn1-c1ccc([N+](=O)[O-])cc1C(=O)c1ccccc1Cl
active: Potency [12] 10.6 µM
inactive: Potency [1] | Potency [17] | Potency [4] | outcome [5] | Potency [6] | Potency [7] | Potency [9] | Potency [10] | Potency [19] | Potency [20]

Cc1cc(C2CC2)nc(Nc2ccccc2)n1
inactive: Potency [3] | Potency [4] | outcome [5] | Potency [9] | Potency [11] | Potency [18] | Potency [19] | Potency [20]
active: Potency [2] 30.6 µM | Potency [12] 54.5 µM

CC#C[C@]1(O)CC[C@H]2[C@@H]3C[C@H](C)C4=CC(=O)CC[C@]4(C)[C@H]3CC[C@@]21C
inactive: Potency [2] | Potency [3] | Potency [4] | outcome [5] | Potency [6] | Potency [7] | Potency [8] | Potency [9] | Potency [18] | Potency [19] | Potency [20]
active: Potency [12] 23.7 µM

BrCC(Br)(Br)Br
active: Potency [6] 15.7 µM
inactive: Potency [1] | Potency [3] | Potency [4] | outcome [5] | Potency [7] | Potency [8] | Potency [9] | Potency [10] | Potency [11] | Potency [18] | Potency [12] | Potency [20]

CC(C)c1c(CN(C)C(C)Cc2ccccc2)n(C)n(-c2ccccc2)c1=O (stereo not given)
inactive: Potency [1] | Potency [3] | Potency [4] | Potency [6] | Potency [7] | Potency [8] | Potency [9] | Potency [10] | Potency [11] | Potency [18] | max activation [13] 8.57% | Potency [20]

Clc1ccc(C2(Cn3cncn3)OCCO2)c(Cl)c1
inactive: Potency [1] | Potency [3] | Potency [4] | outcome [5] | Potency [6] | Potency [7] | Potency [8] | Potency [9] | Potency [10] | Potency [11] | max activation [13] -0.146% | Potency [14] | Potency [15] | Potency [20]
